Source: PubChem (National Center for Advancing Translational Sciences (NCATS))
Shown are actives, neighbours in structure and some others; about 2.7% of the full set was active somewhere.
KDM5B inhibitor: KDM5B demethylase inhibition; AID 1347165; KDM5B demethylase, FDH-coupled NADH fluorescence (FDH is formaldehyde dehydrogenase); hit rate 2.6% among 220,000; Potency, µM (doses to about 57.7 µM), usual class: inhibitors; Q9UGL1; further: potency means the concentration at half of the fitted maximal effect; 0% is about no effect; nearly all actives have a fitted effect of over 70% in size
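Inhibition is measured as reduced NADH fluorescence generation from FDH coupling to formaldehyde release. Truncated KDM5BΔAP at 200 nM final acts on H3K4me3 peptide (12.5 µM in substrate mix) in pH 7.5 HEPES buffer with Tween-20, 30 min, room temperature.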
IP6K1 inhibitor: inhibitors of human IP6K1 | Q92551 | IP6K1 kinase, ADP-Glo luminescence, 2 h; hits give low values | activity change, % (series mostly up to about 58 µM) | hit rate 0.81% among 140,000 | AID 1645851; in the data active means activity change below about -25%; further: on the % scale 0 is the no-effect control and ±100 the full control effect
Target sequence (Q92551 whole entry, looked up): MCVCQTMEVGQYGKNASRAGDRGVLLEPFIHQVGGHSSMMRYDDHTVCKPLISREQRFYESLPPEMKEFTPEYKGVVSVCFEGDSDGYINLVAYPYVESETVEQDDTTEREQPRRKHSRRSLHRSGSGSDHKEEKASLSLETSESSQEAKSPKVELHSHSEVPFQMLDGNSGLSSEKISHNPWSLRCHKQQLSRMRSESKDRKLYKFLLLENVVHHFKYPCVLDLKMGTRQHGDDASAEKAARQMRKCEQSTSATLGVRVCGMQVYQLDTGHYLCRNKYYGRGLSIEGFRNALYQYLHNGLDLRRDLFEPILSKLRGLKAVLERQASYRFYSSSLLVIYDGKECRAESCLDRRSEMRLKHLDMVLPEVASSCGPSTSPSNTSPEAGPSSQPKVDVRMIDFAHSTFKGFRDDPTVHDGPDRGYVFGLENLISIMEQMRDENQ
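ADP-Glo luminescence measures ADP made by human IP6K1 during a 2 h RT reaction with ATP/IP6 (mix at 1.3 mM/130 uM); top library doses 57.5 and 19.1 uM final.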
IP6K1 inh cnf: human IP6K1 inhibition, confirmatory. shares compounds with IP6K1 inhibitor. recombinant IP6K1 kinase, ADP-Glo luminescence, 2 h. Potency, µM (highest dose often 49 µM), for the others: at the highest dose activity change, negative = inhibition, most hits filed as inhibitors. hit rate 13% among 1,200. AID 1645852; further: potency means the concentration at half of the fitted maximal effect; on the % scale 0 is the no-effect control and ±100 the full control effect; nearly all actives have a fitted effect of over 65% in size
Active calls of the source: *; i = inactive; u = inconclusive; x = no result given; [ ] = remark or other dose. Unless noted, the call rests on the fitted dose curve; in most records, active means well fitted inhibition curve with a large enough effect; inconclusive means small, poorly fitted or top-dose-only effect; inactive means no such curve, though single readings can be large or run the other way.

SMILES	KDM5B inhibitor	IP6K1 inhibitor	IP6K1 inh cnf
CC(C)c1ccc(NC(=O)c2ccc(=O)n(Cc3ccccc3)c2)cc1	u	-28*	-25%
O=C(CCc1ccccc1)NCC1CCCO1 (stereo unspecified)	i	x	x
O=C(Cc1ccc(F)cc1)N1CCN(c2nccc(Nc3ccccc3Cl)n2)CC1	x	-9	x
O=C(CCC(=O)c1ccc2c(c1)OCCO2)OCc1ccc(Cl)cc1Cl	i	x	x
CCCCN(C)C(=O)c1c(C)sc2ccn(CCC)c(=O)c12	u	-7	-24%
CCCCN(CC)C(=O)Cn1c(=O)n(-c2ccc(OCC)cc2)c(=O)c2c3c(sc21)CCC3	i	-33*	10%
Cc1nn(-c2ccccc2)c2c1C(C)N(C1CCN(C(=O)c3ccccc3F)CC1)C2=O (stereo unspecified)	x	-8	x
CCCC(=O)OCOC(=O)C1=C(C)NC(C)=C(C(=O)OC)C1c1cccc(Cl)c1Cl (stereo unspecified)	x	7	-6%
Cc1ccc(C)c(NC(=O)c2ccc3c(=O)n(-c4ccccc4)c(=O)[nH]c3c2)c1	i	x	x
Cn1c2c(c3cc(F)ccc31)CN(C(=O)Nc1ccc(Cl)cc1Cl)CC2	u	-7	x
CCc1ccccc1NC(=O)c1ccc2nc(C(C)C)oc2c1	i	-36*	-3%
COc1ccccc1-c1ccc(C(=O)N2CCC(C(=O)NCCCc3ccccc3)CC2)cc1	x	1	x
COc1ccccc1CN1CCc2nc(C(=O)N3CCOCC3)oc2CC1	i	-3	x
CNC(=O)CCn1ncc2cc(OC3CCc4cccc(-c5ccc(OC)cc5)c43)ccc21 (stereo unspecified)	u	-9	x
COc1cccc(-c2ncc3c(n2)OCCN(Cc2ccc(F)cc2F)C3=O)c1F	u	11	x
CC(C)(C)C(=O)N[C@H]1CO[C@H]2[C@@H]1OC[C@@H]2Nc1nccc(-c2cccc(C#N)c2)n1	u	-8	x
COCC(=O)Nc1ccc(-c2noc([C@@H]3CCCN3Cc3ccc(NC(C)=O)cc3)n2)cn1	i	15	x
c1ccc2c(NC34CC5CC(CC(C5)C3)C4)nc(N3CCCC3)nc2c1	i	x	x
CN(C)C(=O)c1cn2cc(-c3cccc(C(F)(F)F)c3)sc2n1	x	-5	x
CN(C)[C@@H]1[C@@H](NC(=O)c2cc(=O)n(-c3ccccc3)[nH]2)[C@H]2CCO[C@H]21	i	2	x
O=C(NCCc1ccccn1)c1ccc2nccn2c1	u	-8	x
COc1cccc(N2C(=O)NC(=NC3CCCCC3)C23CCCN(CC2CCCCC2)C3)c1 (stereo unspecified)	u	-26*	u
Cc1ccc(C(=O)NC2CCN(c3cc(-c4cccs4)[nH]n3)C2)c(C)c1 (stereo unspecified)	u	-3	x
CN1CCN(C(=O)C2CCCCN2Cc2ccc(-c3cccs3)cc2)CC1 (stereo unspecified)	x	-1	x
O=C(NC1CCCC1)c1ccc2c(c1)n(Cc1ccccc1)c(=O)c1ccnn12	u	1	x
SMILES	KDM5B inhibitor	IP6K1 inhibitor	IP6K1 inh cnf
O=C(Nc1ccccc1)N1CCN(C(=O)c2nc3cccnc3n(C3CCCC3)c2=O)CC1	x	2	x
Cc1ccc(NC(=O)C23CCC(C)(C(=O)C2)C3(C)C)c(C)c1 (stereo unspecified)	i	x	x
Cc1ccccc1CN1CCN(S(=O)(=O)c2cn(C)nc2C)CC1	i	x	x
Cn1ccc2c(C(=O)NCC3CCC(=O)N3)nc(-c3ccccc3)cc21 (stereo unspecified)	i	10	x
CC1(CNc2ccccc2)COc2ccc(C(=O)Nc3ccc4[nH]ccc4c3)cc2N1 (stereo unspecified)	u	-13	x
O=C(NCc1ccc2c(c1)OCO2)C1CCN(c2nccc(Nc3ccccc3Cl)n2)CC1	x	21	x
C[C@@H]1CN(C(=O)c2cnc3c(O)cccn3c2=O)CC[C@@]1(O)C1CCC1	32µM*	-28*	-11%
C[C@H](NC(=O)c1ccccc1)C(=O)N1CCN(c2ccccc2)CC1	i	x	x
O=C1CC(c2ccccc2)N(C(=O)CNC(=O)c2cnccn2)CCCCCN1 (stereo unspecified)	i	-7	x
Cc1ccc2c(CNCc3cccc(Cl)c3)c(C(=O)O)n(Cc3ccc(F)cc3Cl)c2c1	i	-27*	17%
COc1ccc(CNC(=O)N[C@@H]2CN(c3ncccn3)C[C@H]2CN(C)C)cc1	28µM*	5	x
O=C(NCc1ccc(F)cc1)c1ccc2nnc(-c3ccc(OC(F)(F)F)cc3)n2c1	x	-3	x
COc1cc(-c2cc(-c3ccccc3)nc3c(C)noc23)ccn1	u	26	x
CC(NC(=S)NNC=O)c1ccccc1 (stereo unspecified)	i	x	x
CN(c1ccccc1)c1ccc2nnc(-c3cc(C(=O)Nc4ccccn4)ccn3)n2n1	11µM*	-13	x
CNCC(=O)N[C@H]1CCN2C(=O)c3cc(-c4cc(Cl)ccc4OC)ccc3NC(=O)[C@@H]2C1	u	-16	x
COc1cccc(NC(=O)c2ccc3c(c2)NC(C)(COc2cccnc2)CO3)c1 (stereo unspecified)	u	-9	x
O=C([C@H]1CCC[C@H](O)C1)N1CCN(c2ccnc3nncn23)CC1	u	7	x
Cn1c(NC2CCCC2)nc2c1c(=O)n(Cc1ccc(Cl)cc1)c(=O)n2C	i	x	x
O=C(Nc1ccc(N2CCN(c3ccc(F)cc3)CC2)c(C(=O)O)c1)c1cccs1	i	-27*	u
COc1ccc(NC(=O)C2CCN(c3cnccn3)CC2)cc1OC	i	x	x
Cc1nc2cc(F)ccc2cc1C(=O)N1CCN(c2ccccc2F)CC1	i	x	x
CC(C)NC(=O)c1nc(-c2ccc(COc3ccc4c(c3)OCO4)cc2)no1	i	x	x
O=C(Nc1ccc([C@@H](O)[C@H]2COCC(=O)N2CCCc2ccccc2)cc1)c1ccco1	i	-10	x
OC1(CN2CCCCC2)CCN(Cc2cnn(-c3ccccc3Cl)c2)C1 (stereo unspecified)	u	-36*	8%
SMILES	KDM5B inhibitor	IP6K1 inhibitor	IP6K1 inh cnf
CCCSCCCNC(=O)C1CCN(c2nc3ccccc3nc2C(F)(F)F)CC1	i	-29*	-9%
Cc1ccc(NC(=O)CSCc2cnn(-c3ccccc3)c2-n2cccc2)c(C)c1	i	-28*	2%
COc1ccccc1-n1c(=O)c(C(=O)NCc2ccccc2F)nc2cccnc21	x	13	x
COc1ccc(C(=O)NCCn2ccn3nc(-c4cc(C)ccc4C)cc3c2=O)cc1	u	-6	x
CCN(C(=O)c1ccc(Cl)s1)C1CC1	i	x	x
O=C(c1cc2ccccc2o1)c1cc(F)ccc1F	i	x	x
COc1ccc(Cl)cc1NC(=O)C1CCN(c2nccnc2Oc2ccccc2C)CC1	i	x	x
COc1ccc(-c2nc(CSCC(=O)N3CCN(c4cccc(C)c4C)CC3)c(C)o2)cc1OC	u	-26*	-8%
Cc1nnc(NC(=O)c2nc(S(=O)(=O)Cc3ccccc3)ncc2Cl)s1	u	-35*	-18%
Cc1cc(C)c(C)c(S(=O)(=O)N2CCn3c(nn(CC4CC4)c3=O)C2)c1C	i	-5	x
O=C(c1ccc(-c2ncc3cnc(-c4cccc(F)c4)cn23)cc1)N1CC(O)C1	u	-29*	-14%
CCCNC(=O)c1ccc(OC(C)C)cc1	i	x	x
O=C1NC2(CCN(Cc3ccc(C(F)(F)F)cc3)CC2)COc2ccccc21	i	12	x
C[S+](=O)([O-])CCn1ncc2cc(OCc3cccc(-c4cncnc4)c3)ccc21	i	-3	x
Cc1ccc(-n2ncc(C(=O)Nc3ccc4c(c3)OCO4)c2C2CCN(C(=O)OC(C)(C)C)CC2)cc1	u	21	x
CC1CCN(C(=O)c2nn(C)c(=O)c3ccccc23)c2ccccc2S1 (stereo unspecified)	i	x	x
COc1ccc(Cl)cc1-c1ccc2c(c1)C(=O)N1CCN(C(=O)C3CC3)C[C@@H]1C(=O)N2	u	-11	x
